TDP1 block = qHTS Assay for Inhibitors of Tyrosyl-DNA Phosphodiesterase (TDP1) | recombinant TDP1, AlphaScreen DNA substrate cleavage | 0.28% of 350,000 active | AID 485290, 2010 | Potency, µM (highest dose often 130 µM), for inactives: top-dose activity change, negative = inhibition, hits mostly inhibitors; further: on the % scale 0 is the no-effect control and ±100 the full control effect; nearly all actives have a fitted effect of over 40% in size
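Here, a 5' biotin and 3' phosphotyrosine-FITC DNA oligonucleotide reports Tdp1 activity: intact substrate bridges AlphaScreen beads, while cleavage leaves a 3' phosphate and drops signal. All incubations at room temperature.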
ClpP mod = qHTS Assay for Activators of ClpP; AID 651965, 2013; ATP-dependent Clp protease proteolytic subunit (Bacillus subtilis (strain 168)), P80244; purified B. subtilis ClpP, FRET peptide cleavage, 20 min; 1.9% of 340,000 active; Potency, µM (series often up to 57.5 µM), for the others: at the top dose activity change, negative = active; active means well fitted falling curve with a large enough effect; inconclusive means small, poorly fitted or top-dose-only effect; inactive means no such curve, though single readings can be large or run the other way; further: the source files actives as falling curves though it sought activators and does not explain the sign; nearly all actives have a fitted effect of over 65% in size
Target sequence (P80244 whole entry, looked up): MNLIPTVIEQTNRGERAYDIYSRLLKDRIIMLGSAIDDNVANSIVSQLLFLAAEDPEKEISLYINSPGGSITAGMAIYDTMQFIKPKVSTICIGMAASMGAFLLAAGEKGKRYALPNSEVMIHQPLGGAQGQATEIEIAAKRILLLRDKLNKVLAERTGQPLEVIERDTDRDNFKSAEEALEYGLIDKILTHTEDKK
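ClpP 10 microg/mL final, pH 8 Tris/KCl buffer with BSA, glycerol, Tween-20; compound pinned in; FRET-FV substrate; RT 20 min; Ex320/Em430; ΔFRET vs ADEP 5.8 microM, DMSO, no enzyme.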
DT40 TDP1 CPT = qHTS for Inhibitors of human tyrosyl-DNA phosphodiesterase 1 (TDP1): qHTS in cells in presence of CPT. chicken DT40 Tdp1-/-;hTDP1 cells + 20 nM CPT, ATP luminescence, 48 h. Potency, µM (highest dose often 46.2 µM), inactives show top-dose activity change, negative = growth inhibition, hits mostly inhibitors. 12% of 420,000 active. AID 686979, 2013; further: on the % scale 0 is the no-effect control and ±100 the full control effect; nearly all actives have a fitted effect of over 55% in size
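Chicken DT40 Tdp1-/- cells complemented with human TDP1, 400 cells/well, exposed to compounds plus 20 nM camptothecin for at least 48 h at 37 C; viability read as ATP content by CellTiter-Glo luminescence.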
DT40 TDP1 no CPT = qHTS for Inhibitors of human tyrosyl-DNA phosphodiesterase 1 (TDP1): qHTS in cells in absence of CPT; Potency, µM (titrated, usually from 46.2 µM), inactives show at the highest dose activity change, negative = growth inhibition, hits mostly inhibitors; 15% of 420,000 active; AID 686978, 2013; DT40 Tdp1-/- hTDP1 cells, no CPT, ATP luminescence, 48 h; further: on the % scale 0 is the no-effect control and ±100 the full control effect; nearly all actives have a fitted effect of over 55% in size
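DT40 Tdp1-/-;hTDP1 cells, no CPT (DMSO vehicle only), 400 cells/well; compounds pin-transferred; ≥48 hr, 37 °C; CellTiter-Glo 30 min RT dark, luminescence read.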
Numbers without * were called inactive; u = inconclusive; x = no result given; [ ] = remark or other dose. Sampled rows, rich in hits. Any-hit rate of the full collection: about 17%. Unless noted, the call rests on the fitted dose curve; in most records, active means well fitted curve in the direction sought with a large enough effect; inconclusive means small, poorly fitted or top-dose-only effect, or another doubt; inactive means no such curve, though single readings can be large; an effect the other way counts as inactive or inconclusive. Potency means the concentration at half of the fitted maximal effect.

SMILES	TDP1 block	ClpP mod	DT40 TDP1 CPT	DT40 TDP1 no CPT
Cc1ccc(CN(Cc2ccco2)C(=O)COc2cc(C)c(Cl)c(C)c2)cc1	0%	1%	21µM*	13µM*
Brc1ccccc1OCCOCCOc1cccc2cccnc12	3%	-10%	u	u
O=C(/C=C/N1CCOCC1)c1ccc(-c2ccccc2)cc1	2%	0%	u	21µM*
CCN(CC(=O)Nc1ccccc1C(F)(F)F)C(=O)CCOc1ccccc1C	-8%[0.505 µM]	1%	-36%	-54%
COc1c(C)cc(C(O)c2ncc(-c3ccccc3Cl)[nH]2)cc1C (centres undefined)	x	1%	-25%	u
CC(C)C[C@@H](CO)NC(=O)CC[C@H](NC(=O)OC(C)(C)C)C(=O)N(Cc1ccccc1)Cc1ccccc1	x	1%	u	u
O=C(CCn1cnnn1)N1CCCC(Nc2ccc(F)c(F)c2)C1 (centres undefined)	3%	32µM*	u	-9%
COCCNC(=O)C1(C)CCN(C(=O)c2ccc(C(F)(F)F)nc2C)C1 (centres undefined)	x	0%	1%	19%
Nc1nc(SCC(=O)c2ccc([N+](=O)[O-])cc2)n[nH]1	-2%	-1%	-24%	-2%
CC1(Cc2ccc(C(F)(F)F)o2)C(=O)Nc2cc(-c3ccc(F)cc3F)ccc21 (centres undefined)	x	1%	u	4.6µM*
Cn1c(=O)oc2cc(S(=O)(=O)NCCC(=O)N3CCN(c4ccccc4)CC3)ccc21	6%	0%	u	-15%
COc1ccc(Nc2nc(C(C)(C)C)nc3c2nnn3Cc2ccccc2Cl)cc1OC	x	-4%	18µM*	15µM*
CN1CCN(C(=O)c2cc(COc3c(F)cccc3F)on2)CC1c1ccccc1 (centres undefined)	0%	x	-19%	u
COC(=O)Cn1c(CN2CCOCC2)nc2c1c(=O)n(C)c(=O)n2C	x	2%	7%	-8%
CCOc1ccc(-c2nc(CSCC(=O)N3CCN(c4cccc(C(F)(F)F)c4)CC3)c(C)o2)cc1	2%	-7%	21µM*	10µM*
CCCCCCCCN1C(=O)[C@H](CC(=O)N2CCN(C(=O)c3ccco3)CC2)C[C@@]2(C(=O)OC)CC(C)(C)CC=C12	x	2%	12µM*	15µM*
Cc1ccc(C(NC(=O)NC(C)c2ccccc2)C(Cl)(Cl)Cl)cc1F (centres undefined)	-3%	-3%	18µM*	-85%
Cc1cc(SCC(=O)N/N=C/c2ccc(O)c(O)c2)c(C)cc1Br	6%	1%	21µM*	16µM*
CN(C)c1ccc(/C=C/c2cc(Cl)nc3ccccc23)cc1	x	u	u	-29%
O=C(CN1CCN(S(=O)(=O)c2ccccc2)CC1)NC(=O)NCc1ccco1	-1%	x	-21%	1%
Oc1ccc(N2CCN(Cc3cc4c(cc3Br)OCCO4)CC2)cc1	x	x	u	23µM*
Cc1cc(N)c(-n2cc3c(c2-c2ccc(Br)cc2)c(=O)n(C)c(=O)n3C)cc1C	9%	-20%	16µM*	13µM*
O=C(COc1ccc(S(=O)(=O)N2CCOCC2)cc1)NCCc1ccc(Cl)cc1	x	0%	u	18µM*
O=C(Nc1cc(S(=O)(=O)Nc2ccccc2F)ccc1Cl)c1ccc(F)cc1F	0%	x	-1%	u
CCOc1ccc(NC(=O)C2CCCN2S(=O)(=O)c2ccc(OCC)cc2)cc1 (centres undefined)	x	x	1%	-3%
SMILES	TDP1 block	ClpP mod	DT40 TDP1 CPT	DT40 TDP1 no CPT
COc1ccc(SC2=C[C@@]3(O)CC[C@@H](O)[C@@](Sc4ccc(OC)cc4)(C2=O)[C@H]3O)cc1	x	1%	23µM*	16µM*
Nc1nc(-c2ccccc2)ns1	x	-2%	-2%	-11%
c1ccc2c(c1)Cn1nnnc1-2	3%	-2%	-1%	-5%
N#CC1=C(N)SC(N)=C(C#N)C1c1cccc(Oc2ccccc2)c1	13%	-16%	u	u
COc1ccc(-c2cn(CCO)c(-c3ccncc3)n2)cc1	1%	0%	9%	2%
Cc1cccc(NC(=O)c2oc3ccc(S(=O)(=O)N4CCC5(CC4)OCCO5)cc3c2C)c1C	0%	-6%	16µM*	18µM*
CC(C)(C)N1C(=O)c2ccccc2NC(=O)N1Cc1ccccc1	-2%	-1%	2%	-9%
N#Cc1ccc(S(=O)(=O)N2CCC(C(=O)Nc3cccc(C(=O)NC4CC4)c3)CC2)cc1	0%[56.1 µM]	0%	-1%	0%
COc1ccc(-n2nc3ccc(NS(C)(=O)=O)cc3n2)cc1Cl	2%	28µM*	2%	-1%
CSc1ncc(C(=O)N2CCN(c3cc(C)ccc3C)CC2)c(C)n1	-1%	-4%	21µM*	u
CC(=O)Nc1ccc(S(=O)(=O)N2CCc3cc4c(cc3C2)OCCCO4)cc1	-4%	-3%	21µM*	u
Cc1cc(C)n2c(Nc3ccccc3)c(-c3ccc(C)o3)nc2n1	4%	2%	u	u
O=C(/C=C/c1cccs1)N1CCCCC1	-3%	x	-11%	-16%
CC(C)(C)C(=O)OCOP(=O)(COCCn1cnc2c(N)ncnc21)OCOC(=O)C(C)(C)C	4%	x	-26%	-25%
O=C(NCC(c1ccc(F)cc1)N1CCOCC1)c1ccc([N+](=O)[O-])o1 (centres undefined)	0%	2%	21µM*	26µM*
COc1cccc(CN(C)CC(=O)Nc2ccccc2C(C)C)c1	-2%	0%	u	16µM*
CCCCNC(=O)CC1N=C2c3ccccc3N=C(SCC(=O)NCc3ccccc3Cl)N2C1=O (centres undefined)	5%	18µM*	u	-28%
O=C(CCC1CCCC1)NCCS(=O)(=O)N1CCN(c2ccccc2F)CC1	1%	x	u	15µM*

High-throughput results deposited in PubChem by National Center for Advancing Translational Sciences (NCATS).
